Assay results taken from PubChem BioAssay AID619 (University of Pittsburgh Molecular Library Screening Center, 2007).
The campaign covered roughly 97,000 compounds. About 520 (0.54%) were called active.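 The calls were made as follows: active = inhibition of 50% or more in the single-concentration screen; inactive = inhibition below 50%.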 Only a selection was taken, and actives are over-represented in it overall.

Molecular target: Serine/threonine-protein kinase PLK1 (Homo sapiens) (UniProt P53350)
Sequence (P53350 whole entry, looked up): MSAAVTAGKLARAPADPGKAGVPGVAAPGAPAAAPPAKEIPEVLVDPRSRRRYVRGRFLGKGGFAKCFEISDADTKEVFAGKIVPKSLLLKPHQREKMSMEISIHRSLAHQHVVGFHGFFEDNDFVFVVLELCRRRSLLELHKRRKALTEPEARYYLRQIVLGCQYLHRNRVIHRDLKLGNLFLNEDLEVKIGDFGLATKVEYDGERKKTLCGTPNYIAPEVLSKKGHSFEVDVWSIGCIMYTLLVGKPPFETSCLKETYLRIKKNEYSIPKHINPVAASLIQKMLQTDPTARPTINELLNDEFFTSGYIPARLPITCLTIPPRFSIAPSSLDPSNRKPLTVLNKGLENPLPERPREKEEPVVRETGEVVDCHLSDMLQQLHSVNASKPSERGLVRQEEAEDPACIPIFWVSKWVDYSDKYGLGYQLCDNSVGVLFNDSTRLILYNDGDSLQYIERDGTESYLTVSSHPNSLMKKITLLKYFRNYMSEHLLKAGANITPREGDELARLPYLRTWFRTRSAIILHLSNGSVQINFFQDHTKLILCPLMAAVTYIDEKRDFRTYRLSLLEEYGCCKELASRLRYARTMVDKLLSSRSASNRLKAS
Assay: Plk1 peptide phosphorylation blockers – biochemical, TR-FRET, primary screen (AID 619);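 also: 0% = DMSO max control and 100% = H-89 dihydrochloride min control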
Conditions: recombinant PLK1 kinase, at 10 µM, hits give high values

inhibition, inactive:
Cc1ccc(N2C(=O)S/C(=C/c3cn(C)c4ccccc34)C2=O)cc1 -7.68%, O=C(CO/N=C/c1ccccc1O)NNC(=O)c1ccccc1Cl -11.5%, CCN(CC)C(=O)CSc1nnc(C2CCCCC2)o1 -6.95%, CC(C)=CC(=O)Nc1nnc(-c2ccc(F)cc2)s1 -17.5%, C=CCNC(=S)N/N=C/c1ccc(OCc2ccccc2)cc1 7.95%, COc1cc(OC)c(-n2c(C)cc(C=O)c2C)cc1Cl -6.8%, Cc1cc(C)c2nc(NC(=O)C3CCCO3)sc2c1 (stereo not given) -2.38%, COc1ccc(Oc2coc3cc(OC(=O)c4cncc(Br)c4)ccc3c2=O)cc1 -8.95%, CC(=O)C1=C(C)NC(=O)NC1c1cc(Br)ccc1OCC#N (stereo not given) -9.62%, FC(F)(F)c1cc(C(F)(F)F)c2ccc(N3CCN(c4ccccc4)CC3)nc2n1 -4.18%, CC(C)(C)N1CC(c2nc3ccccc3n2Cc2ccc(F)cc2)CC1=O (stereo not given) -8.27%, COc1ccc(-c2cc(C3CCN(c4ncccc4[N+](=O)[O-])CC3)[nH]n2)cc1 -0.7%, Cc1cc(C)c(OCC(=O)N/N=C/c2ccco2)c(C)c1 6.14%, CCN1CCN(C(=O)C2(NC(=O)Nc3cccc(F)c3)CCCCC2)CC1 -9.1%, CC1Cc2ccccc2N1C(=O)c1cc2sccc2n1Cc1ccccc1 (stereo not given) -10.7%, Cn1c(=O)c2c(SCC(=O)N3CCOCC3)nc(C3CC3)nc2n(C)c1=O 36.6%, COc1ccc(CCN2C(=O)C3CC=C(C)CC3C2=O)cc1OC (stereo not given) -10.2%, COc1ccc2[nH]cc(/C=C(/C#N)S(=O)(=O)c3ccccc3)c2c1 0.68%, CCCCNC(=O)CCn1c(=S)[nH]c2cc3c(cc2c1=O)OCO3 -10.8%, CC1=CC(=O)C=CC1(C)C(Cl)(Cl)Cl (stereo not given) -6.25%, CN1CCN(c2ccc([N+](=O)[O-])c(Sc3nc4ccccc4[nH]3)c2)CC1 -5.67%, COc1ccc2ccccc2c1CNCc1ccccn1 -6.16%, Cc1ccc(Cc2cnc(NC(=O)/C(C#N)=C/c3ccc(-c4cccc([N+](=O)[O-])c4)o3)s2)cc1 -5.56%, O=c1[nH]c(CCl)nc2cc(-c3ccc(Cl)cc3)sc12 -15.1%, CC(Oc1ccc(F)cc1F)C(=O)/C=C/N(C)C (stereo not given) 0.09%, Cc1ccc(-n2c(=O)cc(N3CCN(Cc4ccccc4)CC3)[nH]c2=O)cc1 -1.26%, CCOc1ccc(CN(Cc2ccco2)S(=O)(=O)c2ccc(-n3cnnn3)c(OC)c2)cc1 -4.62%, CCOC(=O)N1CCN(S(=O)(=O)c2ccc(C(=O)Nc3ccc(F)cc3F)cc2)CC1 -7.78%, Cc1cccc(S(=O)(=O)CC(=O)Nc2nc(-c3ccccc3)cs2)c1 -1.62%, CCn1c(SCC(=O)Nc2ccc(OC)c(OC)c2)nnc1-c1c[nH]c2ccccc12 -21.5%, Cc1ccc(CS(=O)(=O)CCC(=O)NC2CC2)cc1 -7.25%, CC(=O)Nc1cccc(NC(=O)c2c(-c3ccccc3)noc2C)c1 -5.51%, CN(C(=O)CSc1nnc(N)s1)c1c(N)n(Cc2ccccc2)c(=O)[nH]c1=O -0.95%, COc1ccccc1CNC(=O)c1ccc(SC)cc1OC -11.5%, N#CCCN(CCC#N)c1nnc(-c2ccccc2)s1 -13.8%, CCCCNc1nc2c(c(=O)[nH]c(=O)n2C)n1CCOc1ccccc1 -13.6%, O=C(O)c1ccccc1NC(=S)NC(NC(=O)c1ccccc1[N+](=O)[O-])C(Cl)(Cl)Cl (stereo not given) -10.3%, Cc1ccc2nc(SC(C)C(=O)NCc3ccco3)[nH]c2c1 (stereo not given) 1.32%, CCCc1nnc(NC(=O)CN2C(=O)c3ccccc3S2(=O)=O)s1 -11%, CN(C)/C=C/C(=O)c1ccccc1F -7.63%, CCOc1[nH]n(-c2ccc(Cl)cc2)c(=O)c1C=Nc1ccc(O)cc1 -12.9%, CCC(=O)NNc1cc(=O)c2c(=O)n(C)c(=O)n(C)c2[nH]1 -9.06%, COc1ccccc1NS(=O)(=O)N(C)C -7.41%, CC(=O)c1cn(CCCCCCCCCCn2cc(C(C)=O)c(=O)[nH]c2=O)c(=O)[nH]c1=O -6.55%, COc1ccc(-n2c(SCC(=O)NCc3ccco3)nnc2-c2c[nH]c3ccccc23)cc1 -3.5%, COCCCNC(=O)CN1CCN(Cc2ccccc2Cl)C1=O -2.49%, Cc1cc(C)c2c3c(sc2n1)C(c1ccccc1)C(C#N)=C(N)O3 (stereo not given) -9.36%, N#CC1=C(N)N(c2ccccc2)C2=C(C(=O)CCC2)C1c1ccccc1 (stereo not given) -9.12%, CCOC(=O)c1c(C)oc2cc(Br)c(OCC(N)=O)cc12 -3.79%, CCOC(=O)N1CCN(Cc2nc(N)nc(Nc3ccc(C)cc3)n2)CC1 -13.1%, Cc1ccc(C2=CSC3=NS(=O)(=O)CCN23)cc1C -12.2%, COC(=O)C1C(=O)NCC1c1ccc(C)cc1 (stereo not given) -7.84%, C=CCn1cnc2scc(-c3ccccc3)c2c1=O -17.6%, O=c1cc(C(F)(F)F)[nH]c(=O)n1C1CCCCC1 -12.1%, CCCOn1c(-n2nc(C)cc2C)nc2ccccc2c1=O -12.7%, Cc1ccoc1C(=O)Nc1cccc(Oc2ccccc2)c1 1.94%

inhibition, active:
Cn1c(=O)[nH]c(=O)c2c1nc(NCCCn1ccnc1)n2Cc1cccc(Br)c1 51.2%, CN(CCC#N)c1ncnc2scc(-c3ccccc3)c12 54.3%, CCC(C)Sc1nc(C)nc2c1c(=O)n(C)c(=O)n2C (stereo not given) 52.6%, Cc1ccnc(N2C(=O)c3ccccc3C2Nc2ccc3c(c2)OCCO3)c1 (stereo not given) 75.7%
